HCV inh: qHTS Assay for Inhibitors of Hepatitis C Virus (HCV); Potency, µM (series often up to 41.8 µM), usual class: inhibitors; actives 3.4% (n = 340,000); Huh7.5.1 HCVcc-Cre infection, luciferase reporter, 44 h; AID 651820, 2012
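HCVcc-Cre virus at an moi near 0.5 was added right after compound to cells cultured 4 h from seeding (1,000 cells/well). Luciferase activity was determined 44 h later, 15 min after substrate addition at RT.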
Pf growth 48h: Primary qHTS for delayed death inhibitors of the malarial parasite plastid, 48 hour incubation; P. falciparum luciferase growth in erythrocytes, 48 h; Potency, µM (top dose mostly 28.7 µM), most hits filed as inhibitors; actives 5.9% (n = 310,000); AID 504832, 2011
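Compounds are pin-transferred into medium, infected erythrocytes (2% hematocrit, 0.1% parasitemia final) are added, and plates sit one parasite generation at 37 C in 5% CO2. Detection reagent is then added and luminescence measured.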
Pf growth 96h: Primary qHTS for delayed death inhibitors of the malarial parasite plastid, 96 hour incubation. P. falciparum luciferase reporter growth, 96 h. Potency, µM (series often up to 28.7 µM), actives largely listed as inhibitors. actives 6.9% (n = 320,000). AID 504834, 2011
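Two parasite generations (96 h, 37 C, 5% CO2) of compound exposure in infected erythrocytes (0.05% parasitemia, 2% hematocrit). Luciferase-reporter P. falciparum; decreased luminescence indicates inhibited growth, aimed at apicoplast-acting delayed death.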
CHX counter: Cycloheximide Counterscreen for Small Molecule Inhibitors of Shiga Toxin | cell reporter, cycloheximide protein synthesis inhibition counterscreen | max response, % | actives 12% (n = 300,000); in the data active means max response mostly above about 13%, no sharp cut-off; inactive means mostly below about 14%; further: read at 38.3 µM for the half of the compounds with a filed dose
Shiga inhibitor: A qHTS for Small Molecule Inhibitors of Shiga Toxin; Vero cells, Shiga toxin protein synthesis inhibition reporter; inhibition, % at 38.7 µM; actives 9.2% (n = 290,000); in the data active means inhibition mostly above about 28%, no sharp cut-off; inactive means mostly below about 43%
AMA1-RON2 inh: qHTS for Inhibitors of AMA1-RON; Towards Development of Antimalarial Drug Lead: Primary Screen; actives 0.2% (n = 360,000); Potency, µM (titrated, usually from 58.2 µM), usual class: inhibitors; AlphaScreen AMA1-biotinylated RON2 peptide binding; Plasmodium falciparum AMA1 (3D7) - RON2 peptide interaction; AID 720542, 2013; further: nearly all actives have a fitted effect of over 45% in size
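AMA1 (3D7) with his tag at 25 nM final met compounds first, then biotinylated RON2 peptide at 25 nM; detection used donor plus acceptor beads, 10 µg/mL apiece, read by AlphaScreen after 30 min at room temperature.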
Numbers stand for hits; 0 = inactive; ? = inconclusive; - = no result shown; + = active, no number; [ ] = remark or other dose. Shown are actives, neighbours in structure and some others; about 21% of the full set was active somewhere. Unless noted, the call rests on the fitted dose curve; in most records, active means well fitted curve in the direction sought with a large enough effect; inconclusive means small, poorly fitted or top-dose-only effect, or another doubt; inactive means no such curve, though single readings can be large; an effect the other way counts as inactive or inconclusive.

SMILES	HCV inh	Pf growth 48h	Pf growth 96h	CHX counter	Shiga inhibitor	AMA1-RON2 inh
COc1ccc(OCC(=O)Nc2c(C(=O)N(CCN(C)C)Cc3ccco3)oc3ccccc23)cc1	?	?	10µM	0	0	0
Cc1ccc(NC(=O)CCN2CCC(Cc3ccccc3)CC2)cc1	0	7.4µM	10µM	0	-	0
COc1ccc(C(=O)Nc2ccc(C(=O)Nc3cccc(C)c3)cc2)cc1	?	0	0	0	0	0
CCOC(=O)c1ccc(NC(=O)c2cnccn2)cc1	0	0	?	20	0	0
O=C(Nc1oc2ccccc2c(=O)c1-c1ccc(Cl)cc1)c1ccco1	0	0	0	21.7	0	0
C#CCOCCOCCOCCNc1nc(N2CCN(C(=O)[C@H](CCC(=O)O)n3cc([C@@H](N)[C@H](C)CC)nn3)CC2)nc(N2CCN(C(=O)[C@H](CCC(=O)O)n3cc([C@@H](N)CC(N)=O)nn3)CC2)n1	0	-	-	-	-	0
O=C(OCC(=O)N1CCCC1=O)C1COc2ccccc2O1 (configuration not stated)	0	0	0	0	0	0
O=C(COC(=O)C12CC3CC(CC(O)(C3)C1)C2)Nc1ccc(Cl)c(S(=O)(=O)N2CCOCC2)c1	0	-	-	-	-	0
O=C(NNc1ccccn1)c1ccccc1CC[N+](=O)[O-]	0	0	?	14	0	0
COc1ccc(C#Cc2cnc3c(c2)C(=O)N([C@H](C)CO)C[C@@H](C)[C@H](CN(C)C(=O)CN(C)C)O3)cc1	-	-	-	-	-	0
CCOC(=O)C1CCCN(C(=O)c2cn(CC)c3ccc(S(=O)(=O)N4CCCC4)cc3c2=O)C1 (configuration not stated)	0	12µM	-	0	0	0
CC(=O)N(CCCc1ccc(C(C)(C)C)cc1)CCCN(C)C	7.9µM	?	0	0	0	0
CCC(=O)NC(=S)Nc1ccc2oc(-c3ccc(OC)cc3)nc2c1	?	0	0[5.75 µM]	0	0	0
Cc1ccc(C)c(S(=O)(=O)Nc2cc3c4c(c2)CCC(=O)N4CCC3)c1	0	?	?	-	-	0
O[C@H]1C[C@H](c2ccc(Cl)cc2)N(CC2CCCCC2)C[C@@H]1n1cc(-c2ccc(F)cc2)nn1	-	-	-	-	-	0
CSc1ccc(-c2nc(CSCC(=O)N3CCOCC3)c(C)o2)cc1	?	0	?	27	108	0
COC(=O)CCc1c(C)[nH]c(C(=O)OCc2ccccc2)c1C	0	0	0	0	0	?
CCC(=O)NCCSc1c[nH]c2ccccc12	0	0	?	0	0	0
CC(NCC(=O)NC(=O)NC1CCCC1)c1ccc(Cl)cc1Cl (configuration not stated)	0[8.37 µM]	?	?	-	-	0
COc1ccc(CCNC(=O)c2sc3cc(C)ccc3c2Cl)cc1	0	?	0	0	0	0
CC1=CCC2C(=O)N(CCc3c[nH]c4ccccc34)C(=O)C2C1 (configuration not stated)	0	?	?	23	+	0
Cc1ccc(NC2CCCN(C(=O)c3ccc4[nH]ccc4c3)C2)cc1C (configuration not stated)	0	?	13µM	0	0	0
CCN(C(=O)CN1C(=O)NC2(CCCC2)C1=O)c1nc2c(C)cccc2s1	-	-	-	-	-	0
CCCN(CC(=O)Nc1ccccc1C)C(=O)c1ccc(C2SCCS2)cc1	0	0	0	-	-	0
Cc1noc(NS(=O)(=O)c2ccc(N/C=C/C(=O)c3ccncc3)cc2)c1C	0	0	-	0	0	0
SMILES	HCV inh	Pf growth 48h	Pf growth 96h	CHX counter	Shiga inhibitor	AMA1-RON2 inh
CC(C)c1ccc(NC(=O)CSc2nc3ccccc3nc2N2CCCC2)cc1	0	?	0	0	16.2	0
O=C(c1ccccc1)n1nc(-c2ccccc2)nc1NCc1ccco1	0	-	?	0	0	0
Cc1ccc(NC(=O)C2COc3ccccc3O2)c(C)c1 (configuration not stated)	0	0	0	23	-	0
CC(=O)O[C@H]1CC(C)(C)C(=C=C/C(C)=C/C=C/C(C)=C/C=C/C=C(C)/C=C/C=C(\C)C(=O)C[C@@]23O[C@]2(C)C[C@@H](O)CC3(C)C)[C@](C)(O)C1	0[8.37 µM]	9.28µM	?	0	0	0
CCc1ccc(C(C)NC(=S)NCc2ccc(F)cc2)cc1 (configuration not stated)	?	13.1µM	14.7µM	0	0	0
O=C1C(=Cc2ccccc2O)SC(=S)N1CCCN1CCOCC1	-	-	-	-	-	0
CCC(C(=O)NCCCN(CC)Cc1ccccc1)n1nc(C)c2sc3ccccc3c2c1=O (configuration not stated)	?	10µM	0	0	0	0
CCC(=O)NC(Nc1sc2c(c1C(=O)OC)CCCC2)(C(F)(F)F)C(F)(F)F	0	0	0	0	0	0
O=C(CSc1ccc(-c2ccco2)nn1)N1CCCCC1	0	0	0	61	62	0
O=S(=O)(NCCc1ccccc1)c1ccc(Br)cc1	0	0	13µM	0	0	0
Cc1cc(Oc2ccccc2)nc(-c2ccccc2)n1	0	0	0	27	0	0
CN(Cc1ccco1)C(=O)[C@H](Cc1ccccc1)NC(=O)CC[C@H]1O[C@@H](n2ccc(=O)[nH]c2=O)[C@H](O)[C@@H]1O	-	-	-	-	-	0
Cc1ccc(S(=O)(=O)c2nc(-c3ccccc3Cl)oc2N(C)C)cc1	20µM	0	?	57	86	0
COc1cccc(CNn2cnnc2)c1O	0	0	0	0	0	0
CC(NC(=O)c1ccncc1)C(c1cccs1)N1CCOCC1 (configuration not stated)	0	0	0	0	0	0
COc1ccc(NC(=O)CN(C)C(=O)/C=C/c2ccc(S(=O)(=O)N3CCCCCC3)cc2)cc1	?	11.7µM	0	-	-	0
C/C(=N\NC(=O)c1ccccc1O)c1cccs1	0	0	0	32.3	55.6	0
COc1ccc(CCN2CC(C(=O)N(C)Cc3ccccc3OC)CCC2=O)cc1 (configuration not stated)	0	0	0	0	0	0
Cc1nonc1NC(=O)c1oc2ccc(F)cc2c1C	0	0	0	0	0	0
CCc1ccc2oc(C(=O)Nc3nonc3CC)c(C)c2c1	?	0	0	59	53	0
